# About 83,000 compounds went through this panel and 20% of them were active in at least one assay; those are over-represented in the sample as a whole.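 For each line, cells grew in 96-well plates with the test compound present at a single concentration for 48 hours.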 A number with no mark means an inactive call. Active and inactive are the calls of the source. Rule for the calls: active = growth percent below 10; inactive = the rest.
# Experiments:
# Assay in all cases: NCI-60 one-dose screen, 48 h (100 = growth as untreated, 0 = no growth, -100 = all killed)
# RPMI-8226 leukemia = details: 10 µM unless noted
# OVCAR-8 ovarian = details: 10 µM unless noted
# OVCAR-5 ovarian = details: 10 µM unless noted
# OVCAR-4 ovarian = details: 10 µM unless noted
# SK-OV-3 ovarian = details: 10 µM unless noted
# IGROV1 ovarian = details: 10 µM unless noted
# OVCAR-3 ovarian = details: 10 µM unless noted
# HS 578T breast = details: 10 µM unless noted
# NCI/ADR-RES ovarian = details: 10 µM unless noted
# T-47D breast = details: 10 µM unless noted
# MDA-MB-435 melanoma = details: 10 µM unless noted
# SW-620 colon = details: 10 µM unless noted
# MCF7 breast = details: 10 µM
# HCT-116 colon = details: 10 µM unless noted
# HCC-2998 colon = details: 10 µM unless noted
# KM12 colon = details: 10 µM unless noted
# BT-549 breast = details: 10 µM unless noted
SMILES,growth (RPMI-8226 leukemia),growth (OVCAR-8 ovarian),growth (OVCAR-5 ovarian),growth (OVCAR-4 ovarian),growth (SK-OV-3 ovarian),growth (IGROV1 ovarian),growth (OVCAR-3 ovarian),growth (HS 578T breast),growth (NCI/ADR-RES ovarian),growth (T-47D breast),growth (MDA-MB-435 melanoma),growth (SW-620 colon),growth (MCF7 breast),growth (HCT-116 colon),growth (HCC-2998 colon),growth (KM12 colon),growth (BT-549 breast)
O=C(Nc1ccc(Cl)cc1F)c1cc(Br)ccc1O,-13.5% (active),9.53% (active),22%,14.4%,-0.537% (active),19.5%,9.61% (active),1.54% (active),7.03% (active),-14% (active),0.322% (active),11.4%,4% (active),5.79% (active),16.7%,0.131% (active),–
C1CCN(c2nc(N3CCCCC3)nc(N3CCOCC3)n2)CC1,100%,96.4%,122%,96%,99.6%,104%,118%,112%,103%,86.2%,101%,103%,–,105%,90.7%,106%,109%
O=C(CCc1nnc2sc(COc3ccccc3)nn12)c1nc2ncccc2[nH]1,140%,98.9%,98.4%,100%,94.7%,87.2%,108%,79%,106%,92.7%,101%,85.8%,94.5%,91.3%,99.8%,99.8%,–
COc1ccc(/C=C2\SC(=Nc3ccccc3)NC2=O)cc1,-50.9% (active),-81.2% (active),-77.8% (active),-49.4% (active),-54.1% (active),-78.2% (active),-69.4% (active),-47.5% (active),-8.71% (active),-72.8% (active),–,-74.2% (active),-85% (active),-82.2% (active),-87.5% (active),–,-72.2% (active)
O=C(COc1cc(O)c2c(=O)cc(-c3ccccc3)oc2c1)Nc1ccccc1,93.3%,87.2%,98.1%,78.9%,107%,99.1%,106%,80.3%,88.9%,94.3%,95.3%,87.5%,85.3%,57.4%,99.7%,–,–
O=C(COc1cc(O)c2c(=O)cc(-c3ccccc3)oc2c1)Nc1ccccc1C(F)(F)F,54.8%,29%,62.9%,-50.1% (active),44.1%,40.3%,-2.06% (active),15.5%,51.2%,14.3%,78%,21.8%,49.8%,5.84% (active),90%,68.5%,–
CCCCCCCCCCOC(=O)c1ccccc1C(=O)OCCCC,101%,109%,103%,115%,114%,118%,106%,118%,107%,106%,–,102%,102%,–,108%,105%,114%
COc1cc(OC)cc(N2C(=O)N(Cc3ccc(C(C)(C)C)cc3)c3ccccc3S2(=O)=O)c1,34.6%,96%,86.2%,81.8%,93.4%,86.4%,92.2%,90.9%,73.2%,81.1%,–,82.2%,90.7%,76.2%,-46% (active),82.6%,99.6%
CN1CCN(c2nc(Nc3ccc(O)cc3)nc3ccccc23)CC1,32.7%,30.1%,82.5%,82.9%,57.2%,52.1%,59.5%,89.2%,51.1%,82.2%,–,57.2%,44.9%,94.6%,46.1%,65.6%,70.8%
O=c1oc2ccc(-c3ccc(F)cc3F)cc2c(=O)n1-c1ccc(Cl)c(C(F)(F)F)c1,3.09% (active),8.57% (active),74.8%,21.6%,-9.2% (active),35.3%,7.34% (active),14.6%,6.43% (active),-11% (active),7.88% (active),14.6%,7.27% (active),6.47% (active),25.6%,3.84% (active),–
O=C(Nc1ccc(I)cc1F)c1cc(F)ccc1O,-33.8% (active),6.16% (active),23.6%,12.4%,-6.45% (active),12.7%,6.68% (active),-3.33% (active),4.19% (active),-12.4% (active),-5.16% (active),7.82% (active),0.117% (active),-6.74% (active),8.95% (active),-11.4% (active),–
O=C(Nc1ccc(F)cc1F)c1cc(Br)ccc1O,-10.4% (active),8.63% (active),-7.85% (active),-0.761% (active),-21.8% (active),15.5%,0.111% (active),10.2%,1.62% (active),-20.1% (active),0.167% (active),13.1%,-1.09% (active),1.66% (active),13.5%,-0.56% (active),–
O=C(Nc1ccc(F)cc1F)c1cc(I)ccc1O,-2.64% (active),11.8%,32.6%,20.1%,-13.8% (active),22%,8.96% (active),10%,8.58% (active),-9.33% (active),5.35% (active),14.5%,5.52% (active),6.45% (active),24.4%,6.2% (active),–
O=c1oc2ccc(F)cc2c(=O)n1-c1ccc(I)cc1F,-20.4% (active),8.61% (active),22.2%,12.4%,-4.12% (active),17.2%,8.05% (active),-4.95% (active),2.32% (active),-16.2% (active),-1.4% (active),11%,1.73% (active),7.36% (active),14.6%,-0.975% (active),–
O=C(Nc1ccc(I)cc1F)c1cc(Cl)ccc1O,-29.3% (active),10.1%,26.1%,15%,4.21% (active),16.2%,4.4% (active),5.53% (active),9.54% (active),-4.67% (active),-2.93% (active),8.71% (active),1.52% (active),-29.5% (active),17.6%,-10.9% (active),–
O=C(Nc1ccc(I)cc1F)c1cc(Br)ccc1O,-18.9% (active),7.13% (active),23.7%,12.4%,-4.76% (active),16.3%,8.04% (active),-3.47% (active),7.79% (active),-9.09% (active),-3.54% (active),7.36% (active),2.45% (active),-8.63% (active),14.6%,-7% (active),–
O=c1oc2ccc(I)cc2c(=O)n1-c1ccc(F)cc1F,1.49% (active),12.5%,40%,12.7%,-19.4% (active),20.2%,2.05% (active),19.8%,5.71% (active),-13.5% (active),1.74% (active),19.7%,5.86% (active),6.72% (active),26%,3.81% (active),–
O=c1oc2ccc(Cl)cc2c(=O)n1-c1ccc(I)cc1F,-25.3% (active),8.73% (active),23.1%,16.1%,7.52% (active),14.9%,6.61% (active),-0.395% (active),5.51% (active),-6.79% (active),-6.3% (active),7.19% (active),3.96% (active),2% (active),16.2%,-18.3% (active),–

# From PubChem BioAssay (NCI)
